Results: PubChem BioAssay (NCATS)
Results filed as inconclusive are left out. Calls of active or inactive are those of the source. Calls follow the shape of the dose curve; as a rule, active = well fitted inhibition curve with a large enough effect; inconclusive = small, poorly fitted or top-dose-only effect; inactive = flat fitted curve, though single readings scatter.

The molecules below were run on Zika virus NS2B-NS3 protease (assay: Primary screen GU AMC qHTS for Zika virus inhibitors (AID 1347154;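 also: 0% = no-inhibitor control and -100% = no-enzyme control; nearly all actives have a fitted effect of over 70% in size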)). Conditions: Zika NS2B-NS3 unlinked protease, AMC fluorogenic substrate; series mostly up to 54.1 µM; activity change, negative = inhibition: at the top concentration.
How it was run: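 Unlinked Zika NS2B hydrophilic domain/NS3 protease domain noncovalent complex (25 nM final) in 10 mM Tris-HCl pH 8.0, 0.01% Tween 20, with AMC peptide substrate. Fluorescence (ex 340, em 450 nm) change over 15 min, room temperature; percent inhibition fitted to 4-parameter Hill equation.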
`Cc1cc(=O)[nH]c(=S)[nH]1` was tested, and the “activity change, negative = inhibition” value was -4.74% (inactive).
With `Cc1ccc(C(C)C)c(O)c1` the “activity change, negative = inhibition” value was 0.0404% (inactive).
With `O=C1c2cccc(O)c2C(=O)c2c(O)cccc21` the “activity change, negative = inhibition” value was -2.23% (inactive).
In the case of `O=c1[nH]c2cc(C(F)(F)F)c(N3CCOCC3)cc2n(CP(=O)(O)O)c1=O`, the Potency is reported as “inactive”.
`CC1(C)S[C@@H]2[C@H](NC(=O)C(C(=O)O)c3ccccc3)C(=O)N2[C@H]1C(=O)O` (some centres not stated) was tested, and the “activity change, negative = inhibition” value was -4.44% (inactive).
For `Cc1ccsc1/C=C/C1=NCCCN1C`, the “activity change, negative = inhibition” value was -7.69% (inactive).
With `CCN[C@H]1CN(CCCOC)S(=O)(=O)c2sc(S(N)(=O)=O)cc21` the “activity change, negative = inhibition” value was 1.78% (inactive).
For `COCC(=O)Nc1c(I)c(C(=O)NCC(O)CO)c(I)c(C(=O)N(C)CC(O)CO)c1I` (configuration not stated), the “activity change, negative = inhibition” value was 1.15% (inactive).
`CC[C@]12CCCN3CCc4c(n(c5ccccc45)[C@@](O)(C(=O)OC)C1)[C@@H]32` was tested, and the “activity change, negative = inhibition” value was 3.44% (inactive).
`C[C@@H]1CCC[C@H](C)N1` was tested, and the “activity change, negative = inhibition” value was -0.379% (inactive).
In the case of `CC1(c2ccccc2)OC(C(=O)O)=CC1=O` (configuration not stated), the Potency is reported as “inactive”.
In the case of `CC(=O)Nc1ccccc1`, the “activity change, negative = inhibition” value is reported as -2.51% (inactive).
For `Cc1ccc2c(c1)c1c3n2CCNC3CCC1` (configuration not stated), the “activity change, negative = inhibition” value was -7.76% (inactive).
`Cc1ncc(CO)c(CN)c1O` was tested, and the “activity change, negative = inhibition” value was -11.9% (inactive).
With `OCc1ccc(Cl)cc1Cl` the “activity change, negative = inhibition” value was -3.48% (inactive).
With `C=CCN1C[C@H](C(=O)N(CCCN(C)C)C(=O)NCC)C[C@@H]2c3cccc4[nH]cc(c34)C[C@H]21` the Potency was “inactive”.
For `COc1ccccc1OCC(O)CO` (configuration not stated), the “activity change, negative = inhibition” value was -1.33% (inactive).
`COC(=O)c1cccnc1` was tested, and the “activity change, negative = inhibition” value was -2.98% (inactive).
In the case of `NC(=O)N[C@@H](CCC(=O)O)C(=O)O`, the “activity change, negative = inhibition” value is reported as -2.22% (inactive).
For `C/C=C1\[C@H]2C=C(C)C[C@]1(N)c1ccc(=O)[nH]c1C2`, the “activity change, negative = inhibition” value was 4.65% (inactive).
For `OCC(O)CS` (configuration not stated), the “activity change, negative = inhibition” value was -2.07% (inactive).
In the case of `CC(=O)[C@@]1(O)CC[C@H]2[C@@H]3C[C@H](C)C4=CC(=O)C=C[C@]4(C)[C@@]3(F)[C@@H](O)C[C@@]21C`, the “activity change, negative = inhibition” value is reported as -0.854% (inactive).
For `Cc1c(I)c(=O)n(-c2ccccc2)n1C`, the “activity change, negative = inhibition” value was -0.609% (inactive).
For `O=C(O)c1ccc(OCCCOc2ccc(C(=O)O)cc2)cc1`, the “activity change, negative = inhibition” value was -0.954% (inactive).
`CC(=O)NCc1c(I)c(NC(C)=O)c(I)c(C(=O)O)c1I` was tested, and the “activity change, negative = inhibition” value was -3.69% (inactive).
For `CCOC(=O)c1cccnc1`, the “activity change, negative = inhibition” value was 1.67% (inactive).
With `CN(C(=O)c1c(O)c2ccccc2n(C)c1=O)c1ccccc1` the Potency was “inactive”.
`C1CCN2C[C@@H]3C[C@@H](CN4CCCC[C@@H]34)[C@H]2C1` was tested, and the “activity change, negative = inhibition” value was 4.22% (inactive).
`NCc1ccc(S(N)(=O)=O)cc1` was tested, and the “activity change, negative = inhibition” value was 0.561% (inactive).
For `Cc1c(Cn2ccnc2)c2ccccc2n1CCC(=O)O`, the “activity change, negative = inhibition” value was -1.7% (inactive).
With `CCN(CC)CCOC(=O)C(c1ccccc1)c1ccccc1` the “activity change, negative = inhibition” value was 0.192% (inactive).
For `NC(=O)CC[C@@H](N)C(=O)O`, the “activity change, negative = inhibition” value was 3.92% (inactive).
In the case of `COc1ccccc1Oc1c(NS(=O)(=O)c2ccc(C(C)(C)C)cc2)nc(-c2ncccn2)nc1OCCO`, the “activity change, negative = inhibition” value is reported as 1.03% (inactive).
In the case of `CC(=O)Nc1cccc(O)c1`, the “activity change, negative = inhibition” value is reported as 0.201% (inactive).
For `NS(=O)(=O)c1ccc(NC(=O)CCC(=O)O)cc1`, the “activity change, negative = inhibition” value was 4.14% (inactive).
For `CN/C(=C\[N+](=O)[O-])NCCSCc1csc(CN(C)C)n1`, the “activity change, negative = inhibition” value was -6.35% (inactive).
With `CN1CCCN=C1COC(=O)C(O)(c1ccccc1)C1CCCCC1` (configuration not stated) the “activity change, negative = inhibition” value was -4.75% (inactive).
